In PubChem BioAssay (NCI) one finds growth data, which are given here for 15 molecules.

Compounds without any hit were thinned out: in the full panel of roughly 83,000, 20% have a hit.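 A percent growth of 40 corresponds to 60% growth inhibition; 0 means no net growth; -100 means all cells died. Active threshold: below 10.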 Unmarked numbers belong to inactive results. Activity calls are given as the source filed them.

Test systems include SK-MEL-2 melanoma; EKVX NSCLC; UO-31 renal; TK-10 renal; ACHN renal; CAKI-1 renal; A498 renal; CCRF-CEM leukemia; MOLT-4 leukemia.
Test in all cases: NCI-60 one-dose screen, 48 h (100 = growth as untreated, 0 = no growth, -100 = all killed)
Conditions in all cases: 10 µM

As for `Clc1cc(Cl)c(OCCCCCCN2CCNCC2)c(Cl)c1`, the growth in the assay on SK-MEL-2 melanoma is 65.2%; in the assay with EKVX NSCLC, 63.3%; in the assay with UO-31 renal it was 73.2%; with TK-10 renal, 65.9%; in the assay with ACHN renal it was 47.2%; in the assay with CAKI-1 renal it was 32.3%. Also, the growth in the assay on A498 renal is 48.1%; in the assay on CCRF-CEM leukemia, 10.7%; with MOLT-4 leukemia, -9.72% (active).
`O=C(/C=C/c1nnc2n(Cc3ccccc3)c(=O)c3c4c(sc3n12)CCCC4)c1ccccc1`: the growth in the assay with SK-MEL-2 melanoma is 107%; in the assay with EKVX NSCLC it was 92.4%; with UO-31 renal it was 80%; in the assay with TK-10 renal, 136%; in the assay on ACHN renal it was 125%; in the assay with CAKI-1 renal, 44.6%. In addition, the growth in the assay on A498 renal is 112%; in the assay on MOLT-4 leukemia it was -3.6% (active).
Regarding `CCc1cc2n(n1)-c1ncc(C(=O)OC)cc1Oc1ccccc1-2`, the growth with SK-MEL-2 melanoma is 106%; in the assay with EKVX NSCLC, 98.5%; with UO-31 renal it was 88.8%; in the assay with TK-10 renal it was 96.1%; with ACHN renal it was 108%; in the assay with CAKI-1 renal, 94%. The results for the growth in the assay on A498 renal, with CCRF-CEM leukemia and in the assay with MOLT-4 leukemia were 101%, 95.2% and 95%, respectively.
With `Cc1nc2ccc(-n3c(-c4ccc(Cl)cc4)nc4ccccc4c3=O)cc2n1Cc1ccccc1`, the growth in the assay on SK-MEL-2 melanoma is 96.5%; in the assay on EKVX NSCLC, 90.1%; in the assay with UO-31 renal, 59%; in the assay with TK-10 renal, 111%; with ACHN renal, 91.9%; with CAKI-1 renal, 81.3%. The results for the growth in the assay with A498 renal, with CCRF-CEM leukemia and in the assay on MOLT-4 leukemia were 89.7%, 80.2% and 84.1%, respectively.
For the molecule `COc1ccc(/C(=C/c2cc(OC)c(OC)cc2[N+](=O)[O-])C(=O)O)cc1`, the growth is 107% in the assay on SK-MEL-2 melanoma; 105% with EKVX NSCLC; 83% in the assay on UO-31 renal; 118% in the assay with TK-10 renal; 108% in the assay on ACHN renal; 96.1% with CAKI-1 renal. Moreover, the growth in the assay on A498 renal was 105%; in the assay on CCRF-CEM leukemia, 98.6%; in the assay with MOLT-4 leukemia, 103%.
`NC1CCC(Nc2nc(NCc3ccc(-c4ccccc4O)nc3)c3ncn(C4CCCC4)c3n2)CC1` (stereo not given): the growth with SK-MEL-2 melanoma is -81.4% (active); in the assay with EKVX NSCLC, -20.1% (active); in the assay with UO-31 renal it was 14.2%; with TK-10 renal it was 0.221% (active); in the assay on ACHN renal, -3.2% (active); in the assay with CAKI-1 renal, 14.1%. The growth in the assay on A498 renal is -82.1% (active); in the assay on CCRF-CEM leukemia it was -5.6% (active); with MOLT-4 leukemia it was -11.2% (active).
As to `CC(C)/C(=N/O)c1ccccc1`, the growth with SK-MEL-2 melanoma is 101%; in the assay with EKVX NSCLC it was 102%; in the assay with UO-31 renal it was 93.8%; in the assay with TK-10 renal, 104%; with ACHN renal, 107%; in the assay with CAKI-1 renal, 107%. Besides, the figures for the growth in the assay with CCRF-CEM leukemia and in the assay on MOLT-4 leukemia were 103% and 94%, respectively.
In the case of `O=S(=O)(NC1c2ccccc2Oc2ccccc21)c1cc(Cl)ccc1Cl`, the growth in the assay on SK-MEL-2 melanoma was 103%; with EKVX NSCLC it was 98.6%; with UO-31 renal it was 79.3%; with TK-10 renal, 95.6%; with ACHN renal, 82.7%; with CAKI-1 renal, 88.7%. Also, the growth in the assay on A498 renal was 94.3%; in the assay on CCRF-CEM leukemia it was 74.8%; in the assay with MOLT-4 leukemia, 96.7%.
Take `N#Cc1c2c([nH]c(=O)c1C(N)=O)CCCCC2`: the growth with SK-MEL-2 melanoma was 98.7%; with EKVX NSCLC, 104%; in the assay with UO-31 renal, 85.2%; in the assay on TK-10 renal, 95.4%; in the assay on ACHN renal, 104%; in the assay on CAKI-1 renal it was 99.3%. Further, the figures for the growth in the assay on A498 renal, in the assay on CCRF-CEM leukemia and in the assay on MOLT-4 leukemia were 89.8%, 95% and 117%, respectively.
In the case of `O=C(NCCc1nccs1)c1cnc2c(S)cccc2c1`, the growth in the assay on SK-MEL-2 melanoma is 22.6%; with EKVX NSCLC, 16.3%; with UO-31 renal it was 12.9%; in the assay on TK-10 renal it was 38.5%; in the assay with ACHN renal it was 29%; with CAKI-1 renal, 19%. Also, the growth with A498 renal is -2.06% (active); in the assay on CCRF-CEM leukemia it was 15.4%; in the assay with MOLT-4 leukemia, 15.1%.
Regarding `CN(C)c1ccc2c(c1)OC(N)=C(C#N)C2c1ccc2c(c1)CCCN2C` (stereo not given), the growth in the assay with SK-MEL-2 melanoma is 30.7%; in the assay on EKVX NSCLC it was 34.5%; in the assay on UO-31 renal, 51.4%; in the assay on TK-10 renal, 70.3%; in the assay with ACHN renal it was 52.8%; with CAKI-1 renal it was 40%. Moreover, the figures for the growth in the assay with CCRF-CEM leukemia and in the assay with MOLT-4 leukemia were 24.5% and 35.8%, respectively.
With `COCc1cc2c(cc1Br)OCO2`, the growth was 96.7% in the assay on SK-MEL-2 melanoma; 102% in the assay on EKVX NSCLC; 84.6% in the assay on UO-31 renal; 95.7% with TK-10 renal; 101% with ACHN renal; 95% with CAKI-1 renal. Further, the growth in the assay with A498 renal was 91.2%; in the assay on CCRF-CEM leukemia, 71.9%; in the assay on MOLT-4 leukemia it was 107%.
For `CC(C)c1[nH]nc2c(NCc3ccc(-c4ccccn4)cc3)nc(SCCN)nc12`, the growth in the assay on SK-MEL-2 melanoma was -82.1% (active); with EKVX NSCLC, 1.6% (active); in the assay on UO-31 renal it was 0.673% (active); in the assay with TK-10 renal it was -2.72% (active); with ACHN renal, 6.26% (active); with CAKI-1 renal, 25.6%. Besides, the growth in the assay on CCRF-CEM leukemia is -0.568% (active); with MOLT-4 leukemia, -0.423% (active).
Regarding `CC(=O)c1ccc(NCn2nc(-c3ccc(Cl)cc3)oc2=S)cc1`, the growth in the assay with SK-MEL-2 melanoma is 99.3%; in the assay on EKVX NSCLC, 103%; in the assay with UO-31 renal, 95.8%; in the assay on TK-10 renal it was 95.9%; in the assay on ACHN renal it was 96.1%; in the assay with CAKI-1 renal, 97%. The growth in the assay on A498 renal was 106%; in the assay on CCRF-CEM leukemia it was 103%; in the assay on MOLT-4 leukemia it was 81.8%.
With `C#CCNCCN1C(=O)c2ccc3c4c(ccc(c24)C1=O)C(=O)N(CCNCC#C)C3=O`, the growth in the assay on SK-MEL-2 melanoma is 58.6%; in the assay with EKVX NSCLC, 55.7%; with UO-31 renal, 29.5%; in the assay with TK-10 renal, 51.7%; in the assay with ACHN renal, 22.9%; in the assay with CAKI-1 renal, 49.8%. For the same molecule, the growth was 40.2% with CCRF-CEM leukemia and 20% in the assay on MOLT-4 leukemia.
